Activity calls are given as the source filed them. Calls come from the whole dose curve; as a rule, active = well fitted curve in the direction sought with a large enough effect in the repeat runs; inconclusive = weak or mixed curves; inactive = flat fitted curve, though single readings scatter.
% is set by controls: 0 for no effect and ±100 for the full control effect.

A short description of one test: qHTS assay to test for compound auto fluorescence at 590 nm (red) in HepG2 cell free culture (AID 720684). The settings on record: cell-free medium autofluorescence, red 540/590 nm; series mostly up to 91.3 µM. The gist of the method:
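Compounds are added to culture medium (MEM, 10% FBS) lacking cells, then fluorescence is read at excitation 540 nm, emission 590 nm, with Rose Bengal sodium as the equivalency standard.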
(In general: qHTS replaces the single test concentration by a dilution series.)
For the compound `CCCCC/C=C/CC(=O)OC`, the call was inactive.
On the same count and under the same terms, next, `C=CCOc1cc(Cl)ccc1C(=O)NCCN(CC)CC`: “inactive”; `CCCCCC1Nc2cc(C(F)(F)F)c(S(N)(=O)=O)cc2S(=O)(=O)N1` (stereo unspecified): “inactive”.
Still for that read-out and setting: the value for `C[Si]1(C)N[Si](C)(C)N[Si](C)(C)N1` was “inactive”; that for `Cc1oc(=O)oc1CN1CCN(c2cc3c(cc2F)c(=O)c(C(=O)O)c2n3C(C)S2)CC1` (stereo unspecified) was “inactive”.
On to `CCc1nccnc1C`, for which the outcome was inactive.
The same measure, in the same setting: next, `Cc1ccccc1C(=O)N1CC/C(=N\OS(=O)(=O)O)c2ccc(Cl)cc21`: “inactive”; `COc1cc2c(Nc3ccc(Br)cc3F)ncnc2cc1OCC1CCN(C)CC1`: “inactive”; `CO/N=C(/C(=O)N[C@@H]1C(=O)N2C(C(=O)O)=C(Cn3nnc(C)n3)CS[C@H]12)c1csc(N)n1`: “inactive”.
Same read-out and setting: next, `Cc1nc(C)nc(N2C[C@@H](C)N(c3ccnc([C@@H](C)O)n3)[C@@H](C)C2)n1`: “inactive”.
On the same count and under the same terms, the value for `CC(=O)N(CC(O)CO)c1c(I)c(C(=O)NCC(O)CO)c(I)c(C(=O)NCC(O)CO)c1I` (stereo unspecified) was “inactive”.
Take `O=C(COCCOCCOCC(=O)Nc1c(I)cc(I)c(C(=O)O)c1I)Nc1c(I)cc(I)c(C(=O)O)c1I`: the call was inactive.
For `C[C@@H]1C[C@H]2[C@@H]3C[C@H](F)C4=CC(=O)C=C[C@]4(C)[C@@]3(F)[C@@H](O)C[C@]2(C)[C@@]1(O)C(=O)CO`, the fluorescence, % of Rose Bengal is 0.414% [at 18.6 µM] (inactive).
For `C=C[Si](C)(C)O[Si](C)(C)C=C`, the outcome was inactive.

Another test in a line: qHTS assay to test for compound auto fluorescence at 460 nm (blue) in HepG2 cell free culture (AID 720685). The settings on record: Cell-free culture medium, blue autofluorescence 405/460 nm; series mostly up to 91.3 µM. The gist of the method: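 Compound (23 nL) or DMSO pinned into cell-free MEM with 10% FBS; blue fluorescence read at 405/460 nm excitation/emission, expressed as auto-fluorescence equivalency to triamterene.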
Turning to `CC(C)COC(=O)COc1ccc(Cl)cc1Cl`, the outcome was inactive.
Same read-out and setting: next, `O=c1[nH]c(=O)c2[nH]c(=O)[nH]c2[nH]1`: “inactive”; `Nc1ccc(/C=C/c2ccc(N)cc2S(=O)(=O)O)c(S(=O)(=O)O)c1`: “inactive”.
For `CCOC(=O)CC#N`, the compound was classed as inactive.
The same measure, in the same setting: next, `COc1cc(C=O)ccc1OC(=O)C(C)C`: “inactive”; `C[C@H]1O[C@H](O[C@H]2[C@H](O)[C@@H](O)[C@@H](O[C@H]3[C@H](O)[C@@H](O)[C@H](O)O[C@@H]3CO)O[C@@H]2CO)[C@H](O)[C@@H](O)[C@@H]1N[C@H]1C=C(CO)[C@@H](O)[C@H](O)[C@H]1O`: “inactive”.
`NCCc1ccn[nH]1`: the fluorescence, % of fluorescent control is -0.0614% [at 18.6 µM] (inactive).
For `CCCCC/C=C/CC(=O)OC`, the outcome was inactive.
Same read-out and setting: the value for `CCc1nccnc1C` was “inactive”.
The same measure, in the same setting: the value for `Cc1ccccc1C(=O)N1CC/C(=N\OS(=O)(=O)O)c2ccc(Cl)cc21` was “inactive”; that for `CO/N=C(/C(=O)N[C@@H]1C(=O)N2C(C(=O)O)=C(Cn3nnc(C)n3)CS[C@H]12)c1csc(N)n1` was “inactive”; that for `O=C(COCCOCCOCC(=O)Nc1c(I)cc(I)c(C(=O)O)c1I)Nc1c(I)cc(I)c(C(=O)O)c1I` was “inactive”.
